Pf growth 48h: Primary qHTS for delayed death inhibitors of the malarial parasite plastid, 48 hour incubation; P. falciparum luciferase growth in erythrocytes, 48 h; Potency, µM (top dose mostly 28.7 µM), for inactives: at the highest dose activity change, negative = inhibition, actives largely listed as inhibitors; 5.9% of 310,000 active; AID 504832, 2011; note: potency is the fitted concentration of half-maximal effect; % is set by controls: 0 for no effect and ±100 for the full control effect
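Luciferase-expressing P. falciparum in infected erythrocytes (2% hematocrit, 0.1% parasitemia final) in RPMI 1640/0.5% Albumax were exposed to compound for 48 hours at 37 C, 5% CO2; growth read as luminescence.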
HCMV antiviral: qHTS Assay for inhibitors of the human cytomegalovirus (HCMV); HFF cells, HCMV-luciferase reporter, 72 h; stronger effect = lower value; activity change, negative = inhibition, % at 57.5 µM; 4.5% of 410,000 active; AID 1259415, 2018; in the data active = activity change below about -60%; inconclusive = no clear call, values can overlap the other calls; inactive = above about -39%; note: % is set by controls: 0 for no effect and ±100 for the full control effect
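After 16 h attachment at 37C, HFF cells received test compound and HCMV-luciferase (1 PFU/cell); reporter luminescence read 72 h later, data normalized against buffer-only and known inhibitor Salinomycin.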
Sm TGR inh: qHTS Assay for the Inhibitors of Schistosoma Mansoni Peroxiredoxins. AID 485364, 2010. Potency, µM (titrated, usually from 114 µM), inactives show at the highest dose activity change, negative = inhibition, hits mostly inhibitors. purified TGR, DTNB reduction, TNB absorbance 405 nm. 3% of 360,000 active. Schistosoma mansoni thioredoxin glutathione reductase (TGR), Q962Y6; note: potency is the fitted concentration of half-maximal effect; % is set by controls: 0 for no effect and ±100 for the full control effect; nearly all actives have a fitted effect of over 60% in size
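First, TGR (20 nM dispensed) and NADPH were mixed with compound. Second, a 15 min room-temperature incubation followed. Third, further NADPH and then DTNB were added to start the reaction. Finally, TNB absorbance was monitored kinetically.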
SARS PLP yeast: qHTS of Yeast-based Assay for SARS-CoV PLP | Potency, µM (highest dose often 32.9 µM), inactives show at the top dose activity, positive = growth rescue, actives largely listed as activators | 0.19% of 330,000 active | S. cerevisiae expressing SARS-CoV PLpro, growth rescue; calls by dose curve; note: potency is the fitted concentration of half-maximal effect; 0% is about no effect; nearly all actives have a fitted effect of over 55% in size
Pf growth 96h: Primary qHTS for delayed death inhibitors of the malarial parasite plastid, 96 hour incubation; P. falciparum luciferase reporter growth, 96 h; Potency, µM (series often up to 28.7 µM), for inactives: at the highest dose activity change, negative = inhibition, usual class: inhibitors; 6.9% of 320,000 active; AID 504834, 2011; note: potency is the fitted concentration of half-maximal effect; % is set by controls: 0 for no effect and ±100 for the full control effect
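P. falciparum expressing integrated firefly luciferase, in erythrocytes at 2% hematocrit, 0.05% parasitemia, incubated with compounds 96 h at 37 C, 5% CO2. Growth inhibition read as loss of luminescence; two-generation exposure targets delayed-death apicoplast inhibitors.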
HCV inh: qHTS Assay for Inhibitors of Hepatitis C Virus (HCV) | AID 651820, 2012 | 3.4% of 340,000 active | Potency, µM (top dose mostly 41.8 µM), without a hit: at the highest dose activity change, negative = inhibition, usual class: inhibitors | Huh7.5.1 HCVcc-Cre infection, luciferase reporter, 44 h; note: potency is the fitted concentration of half-maximal effect; % is set by controls: 0 for no effect and ±100 for the full control effect
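1,000 cells/well; 4 h culture; + compound; + HCVcc-Cre (~0.5 moi); 44 h; luciferase substrate, RT 15 min; read 15 sec.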
* marks the source's active call; other numbers are inactive results; ! = repeats disagree; [ ] = dose if it differs, or a comment. A selection: hits, their analogues and other compounds. The true share with any hit is near 15%. Unless noted, calls come from the whole dose curve; as a rule, active = well fitted curve in the direction sought with a large enough effect; inconclusive = small, poorly fitted or top-dose-only effect, or another doubt; inactive = no such curve, though single readings can be large; an effect the other way counts as inactive or inconclusive.

For CCc1ccc(NC(=O)[C@H](NC(=O)[C@@H]2Cc3ccccc3CN2)c2ccccc2)cc1 the results were Pf growth 48h -19.1%, Sm TGR inh -3.2%, SARS PLP yeast 1.0%, Pf growth 96h inconclusive and HCV inh 4.4%.
For Cc1nnsc1C(=O)NNc1ccc(C(C)(C)C)cc1 the results were Pf growth 48h -7.4%, HCMV antiviral 26.8, Sm TGR inh 35.5µM*, SARS PLP yeast -1.7%, Pf growth 96h -2.0% and HCV inh -15.3%.
O=C(NCCCN1CCCCC1)c1ccc2c(c1)NC(=O)c1ccccc1S2 was read as Pf growth 48h inconclusive, HCMV antiviral -34.7, Sm TGR inh 2.5%, SARS PLP yeast 3.7%, Pf growth 96h inconclusive and HCV inh 10µM*.
For Cc1ccc(-c2cn(-c3ccc(OC(F)F)cc3)c3[n+]2CCCCC3)cc1 the results were Pf growth 48h 1.31µM*, HCMV antiviral -88.6*, Sm TGR inh 6.8%, SARS PLP yeast 0.1%, Pf growth 96h inconclusive and HCV inh -6.2%.
Screening Cc1ccc(NC(=S)N(CCCN(C)C)Cc2cc3cc4c(cc3[nH]c2=O)OCO4)c(C)c1 returned Pf growth 48h 9.28µM*, HCMV antiviral inconclusive, Sm TGR inh 3.0%, SARS PLP yeast 0.8%, Pf growth 96h inconclusive and HCV inh 15.1%.
Screening CC(=O)Nc1ccc(-c2ccnc3c2CC(C(=O)Nc2ccc(Cl)c(C(F)(F)F)c2)O3)cc1 (stereo not drawn) returned HCMV antiviral -26.4.
C=CCn1c(Oc2ccc(C=O)cc2OCC)nc2c1c(=O)n(C)c(=O)n2C was read as Pf growth 48h -0.4%[0.00184 µM], HCMV antiviral 42.2, Sm TGR inh 0.2%, SARS PLP yeast 0.4%, Pf growth 96h 28.3% and HCV inh -4.5%.
`Cc1nc2c3cc(Cl)ccc3n(CCN3CCCCC3)c2s1` gave Pf growth 48h inconclusive, HCMV antiviral 0.1, Sm TGR inh -12.8%, SARS PLP yeast -13.3% and HCV inh inconclusive.
Screening COC(=O)c1ccc(-n2c(/C=C/c3cc(OC)c(OC)c(OC)c3)nc3cc(Cl)ccc3c2=O)cc1 returned HCMV antiviral -6.9 and Sm TGR inh 5.8%.
CC(c1ccccc1)C1CC(=O)N(CC(=O)O)C1=O (stereo not drawn) was read as Pf growth 48h 14.2%, HCMV antiviral 37.7, Sm TGR inh 4.2%, SARS PLP yeast 2.9%, Pf growth 96h 37.3% and HCV inh 7.0%.
For CC(C)CCNC(=O)C(CC(C)C)N(Cc1ccc2c(c1)OCO2)C(=O)c1snc(C(N)=O)c1N (stereo not drawn) the results were Pf growth 48h inconclusive, HCMV antiviral 14.8, SARS PLP yeast -0.8%, Pf growth 96h 60.0% and HCV inh inconclusive.
`CSCC[C@@H](C(=O)NCCCCCCCCCCC(=O)N1CCN(C(=O)OC(C)(C)C)CC1)n1cc(CCO)nn1` gave Pf growth 48h 5.22µM*, HCMV antiviral 0.1, Sm TGR inh 2.6%, SARS PLP yeast -2.2%, Pf growth 96h 1.85µM* and HCV inh inconclusive.
Cc1nc2ccccc2n1CC(O)COCC1CC=CCC1 (stereo not drawn) was read as Pf growth 48h inconclusive, HCMV antiviral -80.8*, Sm TGR inh 3.0%, SARS PLP yeast -2.6%, Pf growth 96h 17.7% and HCV inh 11.2µM*.
For CCc1nc2ccc(C(=O)NCc3ccc4c(c3)OCO4)cn2c1N(C)C(=O)Cc1ccccc1 the results were HCMV antiviral -3.8.
`CN(C)C(=S)Nc1cccc(F)c1` gave Pf growth 48h 41.0%, HCMV antiviral 2.0, Sm TGR inh -7.3%, SARS PLP yeast -0.4%, Pf growth 96h 30.4% and HCV inh 12.3%.
`COc1ccc(CNC(=O)c2cccc(N3CCCS3(=O)=O)c2)cc1OC` gave HCMV antiviral -84.6* and Sm TGR inh 4.4%.
For Cc1c(NS(=O)(=O)c2cc(C(=O)N(C)Cc3ccccc3)ccc2Cl)c(=O)n(-c2ccccc2)n1C the results were HCMV antiviral 28.1, SARS PLP yeast -10.1% and HCV inh -4.1%.
`O=C(Nc1ccc(Cl)c(C(F)(F)F)c1)C1Cc2c(-c3ccccc3)ccnc2O1` (stereo not drawn) gave HCMV antiviral -83.8*.
Screening COc1ccc(Cl)cc1NC(=O)c1nnn(CC(=O)Nc2ccc3c(c2)OCO3)c1N returned Pf growth 48h 29.2%, HCMV antiviral 70.1, Sm TGR inh -18.6%, SARS PLP yeast -5.3%, Pf growth 96h 14.7µM* and HCV inh -2.0%.
For Cc1ccc(NC(=O)Cn2nnc(-c3nc(-c4ccc(Cl)cc4)no3)c2N)cc1C the results were HCMV antiviral 2.1 and Sm TGR inh -1.3%.
Screening COc1cc(C(C)=O)ccc1OCC(=O)Nc1ccc(C)c(S(=O)(=O)N2CCCCCC2)c1 returned Pf growth 48h inconclusive, HCMV antiviral -0.1, Sm TGR inh 1.4%, SARS PLP yeast 4.2%, Pf growth 96h inconclusive and HCV inh 3.98µM*.
`CCOc1ccccc1CNC(=O)C1CCN(c2nnc(-n3c(C)ccc3C)s2)CC1` gave HCMV antiviral -19.2 and Sm TGR inh inconclusive.
`CCCN(C(=O)Cc1c(C(=O)O)n(C)c2ccccc12)c1cccc(C)c1` gave Pf growth 48h -0.2%, HCMV antiviral -8.0, Sm TGR inh -9.3%, SARS PLP yeast -0.5%, Pf growth 96h -9.4% and HCV inh 25.7%.
`O=S(=O)(c1ccccc1Br)N1CCC(O)(c2cccnc2)CC1` gave Pf growth 48h -4.7%, HCMV antiviral -4.3, Sm TGR inh 11.0%, SARS PLP yeast -0.1%, Pf growth 96h 21.2% and HCV inh -2.2%.
Screening COC(=O)C1CCN(Cc2cn(Cc3ccccc3)nc2-c2cc3ccccc3o2)CC1 returned Pf growth 48h 8.28µM*, HCMV antiviral 14.4, Sm TGR inh 13.5%, SARS PLP yeast -0.7%, Pf growth 96h -3.9% and HCV inh inconclusive.
Screening CCCSc1nsc(NC(=O)CC)n1 returned Pf growth 48h 176.4%, HCMV antiviral 11.1, Sm TGR inh 12.5%, SARS PLP yeast -0.4%, Pf growth 96h 8.28µM* and HCV inh -18.7%.
Screening CCC/C=N/Nc1nc2ccccc2s1 returned Pf growth 48h 7.6%, HCMV antiviral -0.9, SARS PLP yeast -2.1%, Pf growth 96h 2.62µM* and HCV inh -11.5%.

Source: PubChem
